From ChEMBL document CHEMBL4513216, “Probing the Open Global Health Chemical Diversity Library for Multistage-Active Starting Points for Next-Generation Antimalarials” (ACS Infect Dis, 2020)
Screen size: about 68,000 compounds; about 2,700 (4%) showed an effect of 50% or more. The full list was thinned out, with strong results kept by preference.

These molecules were tested on Plasmodium berghei (assay: Screen against P. berghei liver stage (PbLuc), transformed with Luciferase, at 2uM). Details: tested at 2 uM.
Type: functional, HepG2

| SMILES | INHIBITION |
| --- | --- |
| CS(=O)(=O)NCc1ncn2c1CN(CCN1CCCC1)CCC2 | 10.64% |
| CC(C)c1nnc2n1CCN(C(=O)c1ccc3c(c1)CCC3)C2 | 9.17% |
| CCN(CC)C(=O)CSc1sc2c(O)cc(=O)[nH]c2c1C(N)=O | -56.02% |
| COCCC(=O)N1CCC2(COCc3cnc(-c4cccnc4)nc32)C1 (centres undefined) | -20.41% |
| COCc1nnc(-c2cccc(C(=O)OC(C)C)c2)o1 | 33.9% |
| CCOCCNC1(c2ccc(Cl)cc2)CCOCC1 | 32.26% |
| COc1cc2cc(C)c(SCCN3CCCCC3)nc2cc1OC | 11.74% |
| Cc1ccc(Cl)cc1NC(=O)Cn1cc(C(=O)O)ccc1=O | 22.4% |
| COC(=O)c1cccc(C(=O)N(C)Cc2ccsc2)c1 | -21.49% |
| CCN(CCC1CCN(C(=O)NCc2nncn2CC)CC1)CC1CC1 | 56.4% |
| COCCN1C[C@@H](C)[C@@]2(COCCN(C(=O)c3cccs3)C2)C1 | -3.19% |
| CCc1cc(NCCC(F)(F)F)nc(N2CCOCC2)n1 | 35.15% |
| CN(C)C(=O)CNC(=O)c1cc2ccccc2nc1N1CCCC1 | 8.74% |
| O=S(=O)(NCC1OCCc2cn(Cc3ccccn3)nc21)C1CC1 (centres undefined) | 50.32% |
| O=C(Cc1n[nH]c2ccccc12)N1CCCC1Cn1cccn1 (centres undefined) | -36.73% |
| c1cnc(N2C[C@H]3CCN(CCN4CCCC4)C[C@H]3C2)cn1 | -27.22% |
| CC(NC(=O)c1ccc(Cl)cc1)c1nnc(SCC(=O)O)n1C (centres undefined) | 4.37% |
| CN1CCCN(C(=O)NCCNc2ncccn2)CC1 | -3.93% |
| Cc1nc(C2CCCN(C(=O)CCCn3cccn3)C2)sc1C (centres undefined) | 15.67% |
| Cc1ccc(S(=O)(=O)N2CCC(Oc3cccnn3)CC2)c(C)c1 | 71.06% |
| Cc1n[nH]cc1CNCc1cccc(OCC(F)(F)F)c1 | 36.91% |
| c1cnc(NC[C@@H]2CCC[C@@H]3CN(Cc4csnn4)C[C@@H]32)nc1 | 55.7% |
| CCCN1CCC(C(=O)NCCN(CC)c2ccccc2C)CC1 | -5.9% |
| Cc1nnc(SCCC(=O)N(C)Cc2ccc(Cl)s2)[nH]1 | 55.36% |
| O=C(NCc1ccco1)[C@H]1C[C@H]2OCC[C@H]2N(C(=O)c2ccnnc2)C1 | -14.65% |
| Cc1cc(C)nc(N2CCCC(c3cccc(-n4ccnc4)n3)C2)n1 (centres undefined) | -2.89% |

| SMILES | INHIBITION |
| --- | --- |
| Cn1ccc(C(=O)NC2CCC23CCN(C(=O)c2ccncc2)CC3)c1 (centres undefined) | -33.11% |
| Cn1cc(CN2CCO[C@H]3CN(Cc4ccsc4)C[C@H]32)cn1 | 1.88% |
| COc1ccnc(N2CCN(C(=O)Cc3ccc(C)s3)CC2)n1 | -9.9% |
| Cc1[nH]c2c(C)ccc(C)c2c1CC(=O)NCCNc1cccnc1 | 64.92% |
| COc1ccc(OCc2cc(C(=O)N3CC=CC3)n[nH]2)c(Cl)c1 | 27.77% |
| Nc1nc(NCCO)cc(N2CCc3c([nH]c4ccccc34)C2)n1 | -14.75% |
| COc1ncccc1NC(=O)N(Cc1ccc(C)o1)C1CC1 | 51.21% |
| OCc1csc(N2CCN(Cc3cccc(F)c3)CC2)n1 | 45.82% |
| Cc1cn(Cc2ccccc2)nc1N | 43.77% |
| CC(C)(O)CN1CCN(C(=O)c2cccn2Cc2cccnc2)CC1 | 54.5% |
| O=C(CC[C@@H]1CCCN2CCCC[C@H]12)NCCc1nc(O)cc(O)n1 | 51.77% |
| CCCc1cc(=O)[nH]c(-c2cccc(CN3CCN4CCCC4C3)c2)n1 (centres undefined) | -19.98% |
| CN1Cc2nc[nH]c2C[C@H]1C(=O)NC1CCCCC1 | 60.6% |
| Cc1cc(CN2C[C@@H]3COC[C@]3(COCC(=O)N(C)C)C2)no1 | 64.37% |
| COc1cccc(OC2CN(C(=O)C3CCCN(C(=O)N(C)C)C3)C2)c1 (centres undefined) | 52.6% |
| Cc1ccccc1[C@@H]1CN(CCOCCO)C[C@H]1C(=O)O | 35.46% |
| CC1c2ncc(COc3cccnc3)n2CCN1C(=O)C1=CCCC1 (centres undefined) | -7.05% |
| CC(C)(CO)CCCNC(=O)NC1(C)Cc2ccccc2C1 | 29.87% |
| Cc1nnc(NC(=O)NCc2ccc(F)cc2)s1 | -12.41% |
| Cc1cc(CN2CCCC(Cn3cncn3)C2)no1 (centres undefined) | -50.13% |
| O=C(COc1ccc(F)cc1F)N1CCOCC(O)(CN2CCCC2)C1 (centres undefined) | 9.43% |
| O=C(Nc1ccccc1)N1CCn2nnc(COc3cccnc3)c2C1 | 11.72% |
| CCCC1CCCN(C(=O)CCn2cccn2)CC1 (centres undefined) | 63.68% |
| COC1CCN(C(=O)CCc2c(C)nc3ccnn3c2C)CC1 | -3.38% |
| OCCn1nccc1C1CCN(CCOc2ccccc2F)CC1 | 17.31% |
| CC(=O)c1cccc(NC(=O)Cn2cnc(-c3ccccc3)cc2=O)c1 | 3.11% |

| SMILES | INHIBITION |
| --- | --- |
| Cc1cc(NC(=O)CN2CCCC2c2c(C)nn(C)c2C)on1 (centres undefined) | 26.76% |
| CC[C@@H](c1ccccc1)n1c(C2CC2)n[nH]c1=O | 43.05% |
| COCCN(Cc1cnn(C)c1)C(=O)C1COc2c(cccc2OC)C1 (centres undefined) | 72.05% |
| Cc1cc(C)cc(N(C)S(=O)(=O)c2cc3c(c(C(=O)O)c2)OCCO3)c1 | 34.46% |
| O=C(NCc1cccnc1-n1cncn1)c1cc(Cl)ccn1 | 34% |
| CCc1cc(N(C)Cc2[nH]nc3c2CCC3)nc(N2CCOCC2)n1 | 33.9% |
| O=C(c1cc(C2CC2)no1)N1C[C@@H]2CC[C@H]1CN(Cc1ccccn1)C2 | -62.92% |
| Cn1cnc2c1CCN(CCCOc1ccc(C#N)cc1)C2 | 40.29% |
| CCC(C)(CNC(=O)Nc1nncs1)N1CCOCC1 (centres undefined) | -42.64% |
| O=C(C1CCCCC1)N1C[C@@H]2CCNC[C@@H]21 | 63.89% |
| O=C(CCNCc1cccc2c1OCCCO2)NC1CCCC1 | -42.54% |
| COc1ccc(C2SCC(=O)Nc3n[nH]cc32)c(OC)c1OC (centres undefined) | 2.66% |
| O=C(c1ccc(F)c(Cl)c1)N1C[C@H]2CC[C@@H](C1)N(Cc1ccccc1)C2 | -38.33% |
| CCC(NC(=O)NCc1nncn1CC)c1ccc(OC)cc1 (centres undefined) | -53.08% |
| Cc1nc(CNC(=O)NC(C)c2ccc3c(c2)OCCO3)cs1 (centres undefined) | 21.69% |
| CC(C)C(=O)N1CC[C@H]2N(C)CC[C@@]2(C(=O)N2CCOCC2)CC1 | 35.34% |
| COCCN1CC[C@@H]2O[C@@H](COCC(=O)N3CCCC3)CC[C@@H]21 | -14.49% |
| Cc1cnc(N2CCc3ncnc(N4CCN(C)CC4)c3CC2)nc1 | 17.57% |
| CO[C@@H]1CC[C@@H](NC(=O)c2ccc(OCCN3CCCC3)cc2)[C@H]1O | -1.51% |
| c1cnc(-c2nc(CN3CCCC(N4CCCC4)C3)cs2)nc1 (centres undefined) | -44.96% |
| CC(C)=CCCC(C)CN1CCC(n2cc(C(C)(C)O)nn2)CC1 (centres undefined) | 15.27% |
| O=C(NCCn1ccnc1)c1ccn(-c2cccc(F)c2)n1 | 8.37% |
| CCN(CC)S(=O)(=O)N1CCCC1c1cccc(Nc2ncc(C)s2)n1 (centres undefined) | 56.16% |
| CCOc1ccccc1CNCC1CCN(CC(C)O)CC1 (centres undefined) | 21.43% |
| Cc1nnc([C@]23COC[C@H]2CN(Cc2cccs2)C3)o1 | 27.73% |
| Cn1cc(-c2nc(CN3CCN(CCO)CC3)cs2)cn1 | 53.03% |

| SMILES | INHIBITION |
| --- | --- |
| CCN(CC)C1CCN(C(=O)NCc2nncn2CC)CC1 | 55.52% |
| CN(C)c1ncc(CNC2CC(=O)N(CCc3cccc(Cl)c3)C2)s1 (centres undefined) | 35.26% |
| COc1ccnc(N2CCN(Cc3ncc(-c4ccccc4)o3)CC2)n1 | -41.69% |
| Cc1ccccc1[C@@H]1CN(CCCS(=O)(=O)N(C)C)C[C@H]1C(=O)O | 52.3% |
| CCS(=O)(=O)c1ccc2oc([C@H]3CCN(Cc4cccnc4)C3)nc2c1 | 16.12% |
| CC[C@H](CO)NC(=O)c1coc(COc2ccccc2F)n1 | -9.75% |
| O=C(CC1CC1)N1CCc2ncc(Cn3cncn3)n2CC1 | 31.73% |
| COCc1ncn2c1CN(C(=O)c1cccc3cccnc13)CC2 | 29.3% |
| c1ccc(Sc2ccc3c(c2)OCO3)c(CNC2=NCCN2)c1 | 33.59% |
| Cn1c(CN2CCCCC2)cc(=O)c(O)c1CN1CCCCC1 | 14.97% |
| CCn1cnnc1C1CCN(C(=O)c2cc(F)ccc2OC)CC1 | 27.5% |
| Cc1cn2c(n1)C(CNCC1=Cc3cc(Cl)ccc3OC1)CCC2 (centres undefined) | 9.21% |
| Cc1cccc(NC2CCN(C(=O)Nc3ccccn3)CC2)n1 | -7.13% |
| CCN(CC)c1ncc(Cl)c(C(=O)NC2CCC(O)CC2)n1 (centres undefined) | -2.22% |
| COC(=O)c1cccn1C1CCN(C(=O)c2c(C)noc2C)CC1 | 39.92% |
| Cc1ccccc1S(=O)(=O)NC(=O)C1(c2ccccc2)CCC1 | 28.54% |
| CCC(=O)N1CCN(C(=O)CCn2cccn2)CC1 | -27.69% |
| O=C1N(Cc2ccccn2)C[C@H]2CN(S(=O)(=O)c3ccccc3)CCN12 | 50.72% |
| CCc1nccc(CN2CCC(CNC(=O)c3occc3C)C2)n1 (centres undefined) | -4.04% |
| COc1cc(Cl)ccc1CNC(=O)N1CCC(n2cncn2)CC1 | 70.27% |
| CC(Cn1ccnc1)NC(=O)N1CCN(Cc2ccco2)CC1 (centres undefined) | 32.64% |
| O=C(NCCn1cccn1)c1ccn(-c2cccc(F)c2)n1 | 64.16% |
| COCCN1CCC(CNC(=O)C2(c3cc(C)cc(C)c3)CCC2)C1 (centres undefined) | -36.13% |
| O=C(c1cc(CC2(NC3CCCCC3)COC2)no1)N1CCCCC1 | 10.08% |
| Cc1ccc(N2CC[C@@H]3CN(Cc4cc[nH]n4)C[C@@H]3C2)nn1 | 27.95% |
| Cc1ccc(-c2c(-c3ccccc3)ncn2CCCN2CCOCC2)o1 | 33.9% |
